# Calls of active or inactive are those of the source.
# What was measured:
# [1] = binders of probe aFSTL3 on microarray, primary screen, stem cell growth factor project, biochemical, small-molecule microarray, fluorescence 635/667 (AID 1064); details: higher = more signal;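 note: measures binding of the biotinylated anti-FSTL3 antibody to printed compounds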
# [2] = binders from COS7 lysate, DM2A8 probe, primary screen, torsin A project, cell lysate, small-molecule microarray, fluorescence 635/667 (AID 1065); details: higher = more signal, COS7 lysate expressing mutant human TOR1A
# [3] = binders of probe aFGF2 on microarray, primary screen, stem cell growth factor project, biochemical, small-molecule microarray, fluorescence 635/667 (AID 1067); details: higher = more signal;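 note: measures binding of biotinylated aFGF2 protein to printed compounds on slides; z-score merges feature fluorescence and signal-to-noise across triplicate slides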
# [4] = binders of probe aFGF10 on microarray, primary screen, stem cell growth factor project, biochemical, small-molecule microarray, fluorescence 635/667 (AID 1071); details: higher = more signal;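 note: score merges 667 nm spot intensity and signal to noise from triplicate slides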
# [5] = biological target: Neurogenic locus notch homolog protein 2 (Homo sapiens) (UniProt Q04721); test: Notch2 binders on small-molecule microarrays, primary screen, biochemical, small-molecule microarray, 635 nm fluorescence, stem cell growth factors (AID 1073); details: Notch2 binding, higher = more signal
# Sequence of Neurogenic locus notch homolog protein 2 (Homo sapiens) (Q04721 whole entry, looked up, canonical isoform): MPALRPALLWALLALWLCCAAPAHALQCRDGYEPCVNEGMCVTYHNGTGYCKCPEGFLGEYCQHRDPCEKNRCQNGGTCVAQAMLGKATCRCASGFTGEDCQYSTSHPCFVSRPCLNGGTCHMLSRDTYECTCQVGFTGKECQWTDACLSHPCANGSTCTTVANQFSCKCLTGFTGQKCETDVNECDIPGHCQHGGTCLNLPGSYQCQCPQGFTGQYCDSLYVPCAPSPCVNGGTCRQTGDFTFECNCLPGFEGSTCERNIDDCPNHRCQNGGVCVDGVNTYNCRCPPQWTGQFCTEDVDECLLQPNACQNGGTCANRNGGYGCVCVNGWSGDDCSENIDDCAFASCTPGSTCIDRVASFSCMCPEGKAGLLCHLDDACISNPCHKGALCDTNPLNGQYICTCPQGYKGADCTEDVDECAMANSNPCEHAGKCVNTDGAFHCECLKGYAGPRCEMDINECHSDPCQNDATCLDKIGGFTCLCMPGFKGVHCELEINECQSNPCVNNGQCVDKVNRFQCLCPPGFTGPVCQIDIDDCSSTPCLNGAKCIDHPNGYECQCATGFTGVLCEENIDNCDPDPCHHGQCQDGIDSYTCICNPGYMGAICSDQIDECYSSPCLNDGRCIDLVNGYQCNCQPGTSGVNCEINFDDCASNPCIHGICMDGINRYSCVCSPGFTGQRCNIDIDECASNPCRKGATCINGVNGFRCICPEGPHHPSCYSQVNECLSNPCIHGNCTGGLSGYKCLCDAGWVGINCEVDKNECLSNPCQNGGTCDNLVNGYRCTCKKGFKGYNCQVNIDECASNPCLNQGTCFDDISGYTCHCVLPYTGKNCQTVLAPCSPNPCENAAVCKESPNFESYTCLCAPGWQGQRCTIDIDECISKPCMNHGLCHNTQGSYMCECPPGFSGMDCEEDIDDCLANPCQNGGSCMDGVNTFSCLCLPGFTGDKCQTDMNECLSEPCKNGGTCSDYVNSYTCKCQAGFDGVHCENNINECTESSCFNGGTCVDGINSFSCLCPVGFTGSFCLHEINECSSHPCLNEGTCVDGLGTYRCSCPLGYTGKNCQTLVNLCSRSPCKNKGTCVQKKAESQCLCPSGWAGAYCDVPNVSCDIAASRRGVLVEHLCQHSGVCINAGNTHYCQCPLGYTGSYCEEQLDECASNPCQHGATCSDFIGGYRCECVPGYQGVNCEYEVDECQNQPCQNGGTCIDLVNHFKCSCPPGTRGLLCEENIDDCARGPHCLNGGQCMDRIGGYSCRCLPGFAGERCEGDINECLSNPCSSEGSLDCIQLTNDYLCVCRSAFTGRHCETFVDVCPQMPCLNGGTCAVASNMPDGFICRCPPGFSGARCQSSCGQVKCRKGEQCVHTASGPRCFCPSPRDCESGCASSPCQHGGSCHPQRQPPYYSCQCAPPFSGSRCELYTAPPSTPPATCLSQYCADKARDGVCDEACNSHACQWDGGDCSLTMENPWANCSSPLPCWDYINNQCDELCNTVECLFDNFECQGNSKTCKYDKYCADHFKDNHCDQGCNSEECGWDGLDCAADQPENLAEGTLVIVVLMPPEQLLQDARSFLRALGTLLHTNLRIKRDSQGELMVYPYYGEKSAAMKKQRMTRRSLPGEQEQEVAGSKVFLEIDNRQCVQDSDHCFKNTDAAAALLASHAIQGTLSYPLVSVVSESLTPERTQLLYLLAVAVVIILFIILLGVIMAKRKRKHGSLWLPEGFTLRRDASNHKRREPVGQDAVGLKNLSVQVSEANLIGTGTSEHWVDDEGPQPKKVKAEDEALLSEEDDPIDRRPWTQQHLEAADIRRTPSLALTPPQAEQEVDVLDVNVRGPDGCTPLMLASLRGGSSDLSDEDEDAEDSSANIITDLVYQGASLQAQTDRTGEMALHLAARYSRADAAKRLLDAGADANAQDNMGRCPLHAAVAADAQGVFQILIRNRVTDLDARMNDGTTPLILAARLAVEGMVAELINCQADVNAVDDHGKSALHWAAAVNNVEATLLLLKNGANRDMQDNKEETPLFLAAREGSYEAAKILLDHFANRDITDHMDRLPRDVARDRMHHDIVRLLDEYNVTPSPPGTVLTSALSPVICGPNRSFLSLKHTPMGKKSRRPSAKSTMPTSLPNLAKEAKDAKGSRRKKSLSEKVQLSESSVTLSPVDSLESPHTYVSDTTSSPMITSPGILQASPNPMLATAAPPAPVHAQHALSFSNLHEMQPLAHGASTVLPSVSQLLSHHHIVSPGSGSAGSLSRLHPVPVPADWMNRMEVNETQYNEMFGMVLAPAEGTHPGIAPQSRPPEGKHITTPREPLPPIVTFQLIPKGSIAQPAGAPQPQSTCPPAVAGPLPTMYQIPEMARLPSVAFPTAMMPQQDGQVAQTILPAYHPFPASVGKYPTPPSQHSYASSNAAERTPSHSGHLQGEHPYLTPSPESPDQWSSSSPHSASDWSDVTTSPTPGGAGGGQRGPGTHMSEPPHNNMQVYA
# [6] = biological target: Pro-neuregulin-1, membrane-bound isoform (Homo sapiens) (UniProt Q02297); test: NRG1 binders on small-molecule microarrays, primary screen, psychiatric disease protein project, biochemical, small-molecule microarray, fluorescence 635/667 (AID 1075); details: NRG1 binding, 635 nm fluorescence, higher = more signal;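 note: score combines 667 nm spot fluorescence with signal to noise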
# Sequence of Pro-neuregulin-1, membrane-bound isoform (Homo sapiens) (Q02297 whole entry, looked up, the tested form may be a part, canonical isoform): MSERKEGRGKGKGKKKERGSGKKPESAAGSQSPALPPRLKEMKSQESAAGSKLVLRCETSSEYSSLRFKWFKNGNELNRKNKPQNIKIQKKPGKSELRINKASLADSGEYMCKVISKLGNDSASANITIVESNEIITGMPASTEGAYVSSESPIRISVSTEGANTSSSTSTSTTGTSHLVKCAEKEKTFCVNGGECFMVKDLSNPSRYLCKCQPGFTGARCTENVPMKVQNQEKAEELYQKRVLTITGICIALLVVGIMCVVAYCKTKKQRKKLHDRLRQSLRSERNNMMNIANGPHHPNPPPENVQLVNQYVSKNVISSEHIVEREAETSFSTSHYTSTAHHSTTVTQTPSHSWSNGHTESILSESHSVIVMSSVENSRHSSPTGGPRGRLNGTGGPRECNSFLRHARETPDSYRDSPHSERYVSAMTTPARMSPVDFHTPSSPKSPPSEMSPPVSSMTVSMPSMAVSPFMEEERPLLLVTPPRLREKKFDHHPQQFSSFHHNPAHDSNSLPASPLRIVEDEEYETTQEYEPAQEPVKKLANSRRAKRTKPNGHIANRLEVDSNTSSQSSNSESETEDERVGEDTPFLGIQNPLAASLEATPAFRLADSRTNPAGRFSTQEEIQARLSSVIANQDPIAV
# [7] = tested on: Neuregulin-1 EGF-like domain; test: binders of neuregulin-1 EGF-like domain, primary screen, biochemical, small-molecule microarray, 635 nm fluorescence (AID 1081); details: small-molecule microarray binding, higher = more signal;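 note: binding of the protein to compounds printed on small-molecule microarray slides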
# [8] = FRG1 promoter luciferase signal modulators, primary screen, FRG1 inhibition for FSHD, cell-based, C2C12 myotubes, firefly/Renilla luciferase, luminescence (AID 1084); details: higher = more signal, called active from +8 up or from −8 down
# [9] = binders of probe aFST on microarray, primary screen, stem cell growth factor project, biochemical, small-molecule microarray, fluorescence 635/667 (AID 1086); details: higher = more signal;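 note: score merges 667 nm fluorescence with signal-to-noise of each printed compound spot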
# [10] = binders of probe aHhip on microarray, primary screen, stem cell growth factor project, biochemical, small-molecule microarray, fluorescence 635/667 (AID 1087); details: higher = more signal;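 note: score merges spot fluorescence at 667nm with spot signal to noise ratio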
# [11] = tested on: PRMT1 (protein arginine N-methyltransferase 1); test: PRMT1 binders on small-molecule microarrays, primary screen, biochemical, small-molecule microarray, 635 nm fluorescence (AID 1088); details: small-molecule microarray binding, higher = more signal;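 note: binding of Prmt1 protein to compounds spotted on small-molecule microarray slides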
# [12] = yeast growth modulation, basal conditions, primary screen, YJM789 clinical isolate, OD600, 24 h (AID 1089);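 note: growth of clinical yeast isolate S. cerevisiae YJM 789 seeded 1000 cells per well; test concentration not given here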; details: S. cerevisiae YJM789 growth, higher = more signal, called active from +8 up or from −8 down
# [13] = fission yeast growth modulation, primary screen, strain 972, OD600, 24 h, no modulator (AID 1090);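 note: basal condition with compound alone and no growth modifier present; test concentration not given here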; details: S. pombe 972 growth, higher = more signal, called active from +8 up or from −8 down
# [14] = S. cerevisiae growth modulation with rapamycin, primary screen, strain BY4716, OD600, 96 h (AID 1091); details: higher = more signal, called active from +8 up or from −8 down; note: test concentration not given here
# [15] = biological target: Torsin-1A-interacting protein 2 (Homo sapiens) (UniProt Q8NFQ8); test: LULL1 binders on small-molecule microarray, primary screen, cell lysate, human LULL1 lysate, 635/667 nm fluorescence (AID 1092); details: hLULL1 lysate binding, 635 nm fluorescence, higher = more signal;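 note: probe is lysate of COS7 cells overexpressing human LULL1; score merges per-feature 667 nm fluorescence with signal-to-noise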
# Sequence of Torsin-1A-interacting protein 2 (Homo sapiens) (Q8NFQ8 whole entry, looked up): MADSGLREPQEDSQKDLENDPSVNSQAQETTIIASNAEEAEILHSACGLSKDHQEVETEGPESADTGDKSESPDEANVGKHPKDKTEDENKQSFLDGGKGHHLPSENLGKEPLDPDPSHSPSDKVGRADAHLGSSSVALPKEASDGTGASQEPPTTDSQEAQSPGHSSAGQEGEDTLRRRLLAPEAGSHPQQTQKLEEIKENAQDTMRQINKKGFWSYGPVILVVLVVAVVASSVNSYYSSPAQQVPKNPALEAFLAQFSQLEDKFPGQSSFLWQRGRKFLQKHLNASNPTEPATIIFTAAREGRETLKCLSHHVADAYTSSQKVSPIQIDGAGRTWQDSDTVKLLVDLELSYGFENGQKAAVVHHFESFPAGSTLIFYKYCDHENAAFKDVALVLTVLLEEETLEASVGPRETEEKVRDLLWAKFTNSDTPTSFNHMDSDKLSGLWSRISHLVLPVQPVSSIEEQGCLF
# [16] = E. coli growth modulation, two-sided OD650, primary screen, E. coli filamentation project, strain DRC41, 24 h (AID 1093); details: OD650, 24 h, higher = more signal, called active from +8 up or from −8 down;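 note: MC1000 strain lacking acrAB efflux and sulA so SOS filamentation is blocked; test concentration not given here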
# [17] = small-molecule microarray binders of probe aLefty2, primary screen, biochemical, biotinylated probe, 635/667 nm fluorescence (AID 1094); details: higher = more signal;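 note: score merges spot fluorescence near 667 nm with spot signal-to-noise ratio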
# [18] = tested on: Noggin (protein binding on small-molecule microarray); test: Noggin binders on small-molecule microarray, primary screen, biochemical, 635/667 nm fluorescence (AID 1095); details: 635 nm fluorescence, higher = more signal;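 note: score merges 667 nm feature fluorescence with signal to noise over triplicate slides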
# [19] = biological target: Neurogenic locus notch homolog protein 3 (Homo sapiens) (UniProt Q9UM47); test: NOTCH3 binders on small-molecule microarray, primary screen, biochemical, 635/667 nm fluorescence (AID 1096); details: NOTCH3 binding, 635 nm fluorescence, higher = more signal
# [20] = small-molecule microarray binders of probe aEGFR, primary screen, biochemical, biotinylated probe, 635/667 nm fluorescence (AID 1097); details: higher = more signal;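 note: probe is a biotinylated anti-EGFR antibody binding compounds printed on slides; score combines fluorescence near 667 nm and signal to noise of each spot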
Compound,composite z-score [1],composite z-score [2],composite z-score [3],composite z-score [4],composite z-score [5],composite z-score [6],composite z-score [7],z-score [8],composite z-score [9],composite z-score [10],composite z-score [11],z-score [12],z-score [13],z-score [14],composite z-score [15],z-score [16],composite z-score [17],composite z-score [18],composite z-score [19],composite z-score [20]
COC(=O)CC=C[C@@H](C)[C@@H](C=NOC(C)CN1CCCCc2nc(C)c(C)cc21)OC (stereo not given in full),-0.0416,2.43,-0.175,-0.425,-0.229,0.33,0.987,0.739 (inactive),0.286,-0.206,1.24,-0.793 (inactive),-0.472 (inactive),-0.906 (inactive),1.24,-0.123 (inactive),-0.0063,0.946,0.234,0.0282
CO[C@H]1COC(=O)CC=C[C@H](C)[C@H](OC)COC(=O)[C@@H](C)NC(=O)CC=C[C@@H]1C,-0.57,2.19,-0.246,-0.225,-0.755,-0.468,0.659,0.484 (inactive),-0.39,0.172,1.56,-1.77 (inactive),-0.391 (inactive),-0.735 (inactive),0.525,-0.159 (inactive),-0.0122,1.61,0.346,-0.0313
O=C1[C@H]2[C@H]3[C@H](O)[C@H](O)CC(=NO[C@@H]4O[C@H](CO)[C@@H](O)[C@H](O)[C@H]4O)[C@@H]3CC[C@H]2C(=O)N1C[C@@H]1CCCO1,-0.603,-0.038,-0.0908,0.529,1.06,-0.0236,0.298,0.746 (inactive),0.254,0.0505,1.08,0.57 (inactive),-0.0413 (inactive),-0.0603 (inactive),1.21,0.415 (inactive),-0.0683,-0.287,0.979,0.0934
O=C1C=C[C@@H](O)[C@@H]2[C@@H]3C(=O)N(Cc4ccccc4)C(=O)[C@@H]3CC[C@@H]12,-0.496,-0.0062,-0.171,0.373,0.632,0.159,0.543,-0.895 (inactive),0.0563,0.226,-0.136,0.0129 (inactive),-0.676 (inactive),-0.795 (inactive),0.0218,0.575 (inactive),-0.147,0.562,0.798,-0.104
C#CCCCON=C1C[C@@H](O)[C@@H](O)[C@@H]2[C@@H]3C(=O)N(C4CCCCC4)C(=O)[C@@H]3CC[C@@H]12,0.835,0.0616,-0.115,-0.0372,0.766,0.846,0.565,0.287 (inactive),-0.0386,0.312,0.335,-1.83 (inactive),-1.61 (inactive),-1.07 (inactive),1.01,0.862 (inactive),-0.118,0.454,0.358,-0.0409
CC(CCN1CCc2nc(-c3ccccc3)c(-c3ccccc3)cc2C1)=NOC(C)CN1CCCc2nc(C)c(C)cc21 (stereo not given),-0.0304,1.12,0.0762,0.681,1.4,0.72,1.08,1.1 (inactive),0.676,0.316,1.56,-1.4 (inactive),-12.6 (active),-3.45 (inactive),2.22,0.419 (inactive),0.0704,0.582,1.09,0.0709
CCOC(=O)[C@H](Cc1ccccc1)NC(=O)CCC1CC(OC(=O)NCc2cccc3ccccc23)CC2(CCCC(COC(=O)NCC3CCCCC3)O2)O1 (stereo not given in full),-0.421,0.979,-0.154,0.183,0.595,0.619,0.994,0.0184 (inactive),0.253,0.102,1.41,-0.617 (inactive),-0.174 (inactive),-0.445 (inactive),1.4,-0.448 (inactive),-0.117,0.926,1.14,-0.0381
CCN1C(=O)[C@H]2[C@H]3[C@H](O)[C@H](O)CC(=NO[C@H](C)c4cn([C@@H]5COC[C@H]5O)nn4)[C@@H]3CC[C@H]2C1=O,-0.258,0.307,-0.0853,0.307,0.0679,-0.455,-0.14,0.225 (inactive),0.0423,-0.238,0.489,0.415 (inactive),1.01 (inactive),1.36 (inactive),0.413,0.445 (inactive),-0.129,-0.127,0.0689,-0.0678
CC(CCC(=O)OC[C@H]1O[C@H](C#Cc2ccccc2)C=C[C@@H]1Oc1ccc(C)cc1)=NOC[C@@H](C)[C@H](OCc1ccccc1)C(C)C,-0.205,-0.0926,-0.121,-0.122,-0.67,-1.01,-1.05,-0.234 (inactive),-0.114,-0.175,-0.694,-0.78 (inactive),0.484 (inactive),-0.468 (inactive),-1.27,-0.346 (inactive),-0.342,0.809,-1.27,-0.24
COC(=O)CC=C[C@@H](C)[C@@H](C=NOC(C)CN1CCCc2nc(C)c(C)cc21)NS(=O)(=O)c1ccc(C)cc1 (stereo not given in full),-0.0882,0.296,-0.0202,0.469,0.699,0.257,0.665,0.562 (inactive),0.316,0.809,1.3,0.207 (inactive),0.12 (inactive),-0.0152 (inactive),1.05,0.644 (inactive),0.156,0.629,0.812,-0.0158

# Source: PubChem BioAssay
